Assay results reported in ChEMBL document CHEMBL3988442, “University of Dundee, Small-Polar-MMV Screening Library” (2021).
For some assays here: Potency and affinity values are given separately.

Tests used:
Set-up in all cases: scale not given: direction of the effect not stated beside the values
[1] = biological target: Protein translocase subunit SecA (Escherichia coli (strain K12)) (UniProt P10408); assay: Assay to Identify E. coli SecA ATPase Inhibitors; format: functional; conditions: 30 µM
Sequence of Protein translocase subunit SecA (Escherichia coli (strain K12)) (P10408 whole entry): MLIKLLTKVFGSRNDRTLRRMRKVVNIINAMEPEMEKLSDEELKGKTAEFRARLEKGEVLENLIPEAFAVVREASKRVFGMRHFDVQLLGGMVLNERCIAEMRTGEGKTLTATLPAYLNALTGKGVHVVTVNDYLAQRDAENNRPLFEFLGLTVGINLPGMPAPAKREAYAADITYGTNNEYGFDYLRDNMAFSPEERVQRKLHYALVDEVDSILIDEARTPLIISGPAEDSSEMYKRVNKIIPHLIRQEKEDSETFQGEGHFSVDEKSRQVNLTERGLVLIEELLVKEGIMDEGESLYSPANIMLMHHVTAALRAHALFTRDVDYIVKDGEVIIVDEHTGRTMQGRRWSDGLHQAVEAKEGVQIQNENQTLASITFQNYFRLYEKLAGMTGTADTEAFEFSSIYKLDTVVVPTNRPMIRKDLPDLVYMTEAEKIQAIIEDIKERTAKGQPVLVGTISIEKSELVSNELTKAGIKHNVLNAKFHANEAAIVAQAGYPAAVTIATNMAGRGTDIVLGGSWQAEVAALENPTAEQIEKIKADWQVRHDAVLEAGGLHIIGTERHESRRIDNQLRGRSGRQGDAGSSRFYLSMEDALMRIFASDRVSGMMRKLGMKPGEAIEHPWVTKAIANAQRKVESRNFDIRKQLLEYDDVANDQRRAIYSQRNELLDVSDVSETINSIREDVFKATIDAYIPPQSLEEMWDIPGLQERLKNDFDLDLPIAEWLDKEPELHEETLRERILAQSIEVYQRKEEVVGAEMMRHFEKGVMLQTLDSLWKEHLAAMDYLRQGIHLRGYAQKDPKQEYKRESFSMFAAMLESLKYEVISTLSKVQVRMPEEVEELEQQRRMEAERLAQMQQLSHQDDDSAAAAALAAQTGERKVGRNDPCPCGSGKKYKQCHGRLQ

[2] = biological target: T1, Ubiquitin-activating enzyme e1, putative (Leishmania donovani (strain BPK282A1)) (UniProt E9BSI1); assay: Leishmania donovani Ubiquitin Activating Enzyme (LdE1); format: functional; conditions: 30 µM
T1 sequence (whole entry): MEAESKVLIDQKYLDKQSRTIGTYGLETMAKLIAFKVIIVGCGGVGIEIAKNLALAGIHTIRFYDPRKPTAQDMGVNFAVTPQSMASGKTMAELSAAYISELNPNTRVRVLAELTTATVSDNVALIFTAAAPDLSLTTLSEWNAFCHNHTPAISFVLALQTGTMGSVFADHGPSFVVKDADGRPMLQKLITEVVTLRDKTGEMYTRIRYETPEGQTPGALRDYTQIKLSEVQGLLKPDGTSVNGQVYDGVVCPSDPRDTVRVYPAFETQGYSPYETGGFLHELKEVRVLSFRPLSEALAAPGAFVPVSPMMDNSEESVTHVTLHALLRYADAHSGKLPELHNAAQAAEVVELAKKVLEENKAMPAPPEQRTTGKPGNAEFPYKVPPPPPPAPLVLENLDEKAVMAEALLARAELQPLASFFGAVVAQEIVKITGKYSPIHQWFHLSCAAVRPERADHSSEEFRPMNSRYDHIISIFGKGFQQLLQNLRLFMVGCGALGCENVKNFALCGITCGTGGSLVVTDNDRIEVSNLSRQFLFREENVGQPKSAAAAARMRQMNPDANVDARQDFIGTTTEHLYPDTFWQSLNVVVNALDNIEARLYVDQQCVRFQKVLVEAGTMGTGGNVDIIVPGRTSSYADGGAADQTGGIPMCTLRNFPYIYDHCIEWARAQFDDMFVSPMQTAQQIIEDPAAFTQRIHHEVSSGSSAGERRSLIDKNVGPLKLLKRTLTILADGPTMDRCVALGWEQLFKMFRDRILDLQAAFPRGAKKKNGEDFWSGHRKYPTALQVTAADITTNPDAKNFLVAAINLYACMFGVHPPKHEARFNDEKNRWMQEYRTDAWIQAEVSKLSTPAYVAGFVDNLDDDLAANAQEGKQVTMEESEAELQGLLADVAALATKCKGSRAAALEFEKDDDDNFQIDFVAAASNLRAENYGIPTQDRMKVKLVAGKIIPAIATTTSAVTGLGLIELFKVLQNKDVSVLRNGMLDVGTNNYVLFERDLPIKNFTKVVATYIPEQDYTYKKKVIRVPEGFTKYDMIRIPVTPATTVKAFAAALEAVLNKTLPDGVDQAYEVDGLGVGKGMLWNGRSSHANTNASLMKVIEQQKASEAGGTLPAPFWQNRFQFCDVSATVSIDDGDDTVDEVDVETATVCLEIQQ

[3] = biological target: AMP-activated protein kinase, AMPK (Homo sapiens) (UniProt P54646+O43741+P54619+Q9UGJ0+Q9Y478+Q13131+Q9UGI9); assay: AMP-dependent Kinase enzyme assay. An in vitro enzyme assay that detects ADP turnover that is directly proportional to AMPK activity. This uses naive AMPK that is activated during the assay with MK-8722; format: functional; conditions: 30 µM
[4] = biological target: Sialic acid-binding Ig-like lectin 9 (Homo sapiens) (UniProt Q9Y336); assay: Hs-Siglec9 ALPHAscreen SOP 20170721; conditions: 10 µM
Sequence of Sialic acid-binding Ig-like lectin 9 (Homo sapiens) (Q9Y336 whole entry): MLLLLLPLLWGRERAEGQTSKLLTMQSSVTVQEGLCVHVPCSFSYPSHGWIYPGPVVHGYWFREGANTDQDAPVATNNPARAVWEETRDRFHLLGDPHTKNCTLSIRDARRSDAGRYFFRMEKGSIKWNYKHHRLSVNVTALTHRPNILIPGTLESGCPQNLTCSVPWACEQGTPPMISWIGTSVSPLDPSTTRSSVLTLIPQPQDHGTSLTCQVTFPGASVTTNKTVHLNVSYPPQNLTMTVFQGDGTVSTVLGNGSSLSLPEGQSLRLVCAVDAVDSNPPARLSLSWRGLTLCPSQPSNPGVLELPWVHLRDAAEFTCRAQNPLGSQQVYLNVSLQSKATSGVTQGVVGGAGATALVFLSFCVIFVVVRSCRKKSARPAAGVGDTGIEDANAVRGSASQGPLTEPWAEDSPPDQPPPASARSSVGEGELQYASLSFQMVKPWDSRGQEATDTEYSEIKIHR

Trypanosoma cruzi = assay: Trypanosoma cruzi phosphomannomutase and mannose-1-phosphate guanylyltransferase assay; format: functional; conditions: 10 µM
[5] = biological target: T2, Arginase-2, mitochondrial (Homo sapiens) (UniProt P78540); assay: in vitro enzyme assay to detect the production of urea directly proportional to the activity of Arginase II; format: functional; conditions: 33.3 µM; note: in the data most compounds retested in dose-response had high values
T2 sequence (whole entry): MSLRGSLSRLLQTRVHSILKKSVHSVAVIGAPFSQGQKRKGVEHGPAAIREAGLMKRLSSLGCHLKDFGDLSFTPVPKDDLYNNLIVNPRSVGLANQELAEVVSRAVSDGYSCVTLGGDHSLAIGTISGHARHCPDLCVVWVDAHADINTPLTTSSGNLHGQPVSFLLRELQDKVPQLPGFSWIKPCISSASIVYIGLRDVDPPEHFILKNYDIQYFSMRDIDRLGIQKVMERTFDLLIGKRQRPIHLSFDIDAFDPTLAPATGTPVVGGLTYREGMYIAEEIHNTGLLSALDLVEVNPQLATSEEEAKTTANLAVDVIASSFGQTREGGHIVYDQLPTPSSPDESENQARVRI

[6] = biological target: T3, Proteasome subunit beta (Trypanosoma cruzi) (UniProt O96673); assay: Trypanosoma cruzi proteasome chymotrypsin-like activity (TcProtChymo) assay.; note: in the data most compounds retested in dose-response had high values; format: functional; conditions: 9.37 µM
T3 sequence (whole entry): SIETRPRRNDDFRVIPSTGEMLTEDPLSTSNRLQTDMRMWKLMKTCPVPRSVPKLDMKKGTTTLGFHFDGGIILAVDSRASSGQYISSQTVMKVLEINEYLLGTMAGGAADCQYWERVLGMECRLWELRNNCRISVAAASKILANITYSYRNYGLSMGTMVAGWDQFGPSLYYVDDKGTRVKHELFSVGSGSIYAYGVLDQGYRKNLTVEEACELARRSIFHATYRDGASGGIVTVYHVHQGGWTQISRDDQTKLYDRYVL

Homo sapiens = species: Homo sapiens; assay: To identify inhibition of the IFN signalling (Jak-Stat) pathway via expression of an eGFP reporter gene under the control of an IFN-stimulated response element (ISRE) containing MxA promoter.; format: functional; conditions: 30 µM
[7] = biological target: T4, Tyrosyl-tRNA synthetase, putative (Trypanosoma cruzi (strain CL Brener)) (UniProt Q4DSP6); assay: Trypanosoma cruzi tyrosyl tRNA synthetase (TcYRS) _High Tyrosine SOP; format: functional; conditions: 30 µM; note: in the data most compounds retested in dose-response had high values
T4 sequence (whole entry): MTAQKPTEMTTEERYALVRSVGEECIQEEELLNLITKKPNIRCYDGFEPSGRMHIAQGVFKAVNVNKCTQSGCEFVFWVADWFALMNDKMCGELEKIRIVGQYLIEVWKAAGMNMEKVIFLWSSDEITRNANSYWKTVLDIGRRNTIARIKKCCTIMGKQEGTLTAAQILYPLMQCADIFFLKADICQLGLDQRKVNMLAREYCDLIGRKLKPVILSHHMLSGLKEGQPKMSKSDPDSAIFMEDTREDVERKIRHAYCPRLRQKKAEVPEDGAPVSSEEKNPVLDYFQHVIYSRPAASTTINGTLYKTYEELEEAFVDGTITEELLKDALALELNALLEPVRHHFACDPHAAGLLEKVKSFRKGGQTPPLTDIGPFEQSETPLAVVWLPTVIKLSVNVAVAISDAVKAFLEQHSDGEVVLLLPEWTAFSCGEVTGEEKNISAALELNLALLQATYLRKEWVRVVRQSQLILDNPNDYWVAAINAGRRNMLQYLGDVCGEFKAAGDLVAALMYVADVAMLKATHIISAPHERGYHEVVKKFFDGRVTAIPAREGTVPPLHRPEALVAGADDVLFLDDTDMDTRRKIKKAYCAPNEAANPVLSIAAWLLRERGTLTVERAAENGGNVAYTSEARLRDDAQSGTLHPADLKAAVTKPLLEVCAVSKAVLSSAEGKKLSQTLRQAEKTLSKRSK

[8] = biological target: T4, Tyrosyl-tRNA synthetase, putative (Trypanosoma cruzi (strain CL Brener)); assay: Trypanosoma cruzi tyrosyl tRNA synthetase (TcYRS) SOP; format: functional; conditions: 30 µM
[9] = biological target: Chromo domain-containing protein 1 (Saccharomyces cerevisiae (strain ATCC 204508 / S288c) (Baker's yeast)) (UniProt P32657); assay: ScCHD-1 Enzyme Inhibition Assay; format: functional; conditions: 30 µM; note: in the data most compounds retested in dose-response had high values
Sequence of Chromo domain-containing protein 1 (Saccharomyces cerevisiae (strain ATCC 204508 / S288c) (Baker's yeast)) (P32657 whole entry, the tested form may be a part): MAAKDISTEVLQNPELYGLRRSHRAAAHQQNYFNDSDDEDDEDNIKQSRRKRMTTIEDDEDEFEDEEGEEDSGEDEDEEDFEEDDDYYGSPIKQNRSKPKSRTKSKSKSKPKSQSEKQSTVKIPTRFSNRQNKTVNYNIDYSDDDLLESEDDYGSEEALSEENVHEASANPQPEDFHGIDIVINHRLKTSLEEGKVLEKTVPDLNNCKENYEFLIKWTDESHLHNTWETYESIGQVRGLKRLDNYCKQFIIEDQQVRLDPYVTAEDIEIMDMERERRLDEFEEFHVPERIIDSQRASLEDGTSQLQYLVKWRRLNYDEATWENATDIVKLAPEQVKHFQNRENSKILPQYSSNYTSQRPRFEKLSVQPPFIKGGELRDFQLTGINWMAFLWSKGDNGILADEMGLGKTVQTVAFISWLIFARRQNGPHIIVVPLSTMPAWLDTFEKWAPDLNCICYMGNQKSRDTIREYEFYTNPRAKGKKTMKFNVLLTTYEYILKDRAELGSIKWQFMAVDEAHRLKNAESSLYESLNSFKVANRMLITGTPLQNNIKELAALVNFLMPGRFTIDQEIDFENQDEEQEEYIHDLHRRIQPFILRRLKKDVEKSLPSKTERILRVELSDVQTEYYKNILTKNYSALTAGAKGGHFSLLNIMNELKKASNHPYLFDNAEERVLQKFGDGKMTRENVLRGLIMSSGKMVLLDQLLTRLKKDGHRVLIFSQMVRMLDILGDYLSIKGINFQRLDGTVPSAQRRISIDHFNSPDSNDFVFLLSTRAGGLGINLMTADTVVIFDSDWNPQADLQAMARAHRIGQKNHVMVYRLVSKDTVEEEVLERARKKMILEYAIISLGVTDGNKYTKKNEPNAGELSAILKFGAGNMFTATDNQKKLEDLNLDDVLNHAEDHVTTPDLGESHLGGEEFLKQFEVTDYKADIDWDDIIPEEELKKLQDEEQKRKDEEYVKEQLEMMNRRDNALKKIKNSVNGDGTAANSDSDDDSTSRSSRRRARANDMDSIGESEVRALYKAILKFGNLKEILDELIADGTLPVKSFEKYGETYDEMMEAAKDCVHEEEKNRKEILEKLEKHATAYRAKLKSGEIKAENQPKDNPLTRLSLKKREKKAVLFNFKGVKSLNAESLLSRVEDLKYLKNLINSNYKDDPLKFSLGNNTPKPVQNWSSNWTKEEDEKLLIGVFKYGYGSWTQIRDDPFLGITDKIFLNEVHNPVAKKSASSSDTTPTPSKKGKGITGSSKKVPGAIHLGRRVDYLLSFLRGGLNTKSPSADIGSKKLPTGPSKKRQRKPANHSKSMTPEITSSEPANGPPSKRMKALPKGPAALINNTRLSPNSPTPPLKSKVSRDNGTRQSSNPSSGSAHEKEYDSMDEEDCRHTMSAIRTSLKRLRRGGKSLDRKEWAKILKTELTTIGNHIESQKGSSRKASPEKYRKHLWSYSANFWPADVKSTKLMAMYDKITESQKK

Structure (SMILES) | Percent Effect [1] [%] | Percent Effect [2] [%] | Percent Effect [3] [%] | Percent Effect [4] [%] | Percent Effect (Trypanosoma cruzi) [%] | Percent Effect [5] [%] | Percent Effect [6] [%] | Percent Effect (Homo sapiens) [%] | Percent Effect [7] [%] | Percent Effect [8] [%] | Percent Effect [9] [%]
OC[C@H]1CC[C@]2(CC1)CN(Cc1ccccc1F)Cc1ccccc1O2 | -4.99 | 4.05 | 15.1 | 6.64 | 4.15 | 2.55 | 12.6 | 41.4 | 3.23 | 14.3 | -0.993
CCN(Cc1ccc2c(c1)OCCO2)C(=O)NCc1cc[nH]n1 | -2.19 | 15.6 | 1.3 | 2.08 | -2.06 | 1.47 | 7.03 | -7.15 | 5.71 | 11.8 | -19.3
CCN(CC)C(=O)Cn1ccc2cc(NC(=O)C3CC3)ccc21 | -5.06 | 15.8 | -9.59 | 7.96 | 6.39 | -3.06 | 14.9 | 4.68 | 5.39 | 21.9 | -12.7
CC(C)Cc1noc(CN2CCCC(Cn3cncn3)C2)n1 (configuration not stated) | -4.29 | 16.2 | -4.96 | 16.6 | 3.25 | 2.03 | 7 | 13.5 | 11.9 | 28.1 | -7.85
Cn1ccc(C(=O)NC2CCC23CCN(C(=O)N2CCCC2)CC3)c1 (configuration not stated) | -3.06 | 16.2 | 3.04 | -9.67 | 3.42 | -6.05 | 19.2 | -7.3 | 6.49 | 15.4 | 1.18
Cn1c(C(F)(F)F)nn(CCNC(=O)c2cnc3ccccc3n2)c1=O | -2.81 | 13.7 | 4.14 | 14.5 | 3.33 | 0.909 | -1.95 | -0.549 | 3.23 | 12.5 | -3.18
CCCOc1cc(CNC(=O)Nc2cccnc2N2CCCC2)ccn1 | -1.55 | -2.7 | -14.8 | 5.9 | -1.04 | 4.81 | 5.77 | 6.16 | -0.493 | 3.7 | -5.59
Cc1cccc(Cn2c3c(ccc2=O)CCN(Cc2ccoc2)CC3)n1 | -0.765 | 8.22 | -3.21 | 11.9 | 7.54 | -14 | 10.5 | 6.67 | 4.17 | 6.17 | -3.8
Cc1cnn(CC2CN(Cc3nc(-c4ccoc4)no3)CCO2)c1 (configuration not stated) | -2.87 | 8.11 | -1.58 | 1.14 | 7.08 | 0.401 | 2.16 | 13.1 | 3.45 | 11.1 | -9.57
COCc1n[nH]/c(=N/C(=O)COc2cnc(C)cc2O)s1 | -1.58 | -5.26 | 2.8 | 1.24 | -6.33 | -1.18 | 9.3 | -1.08 | 3.19 | 5.2 | -4.33
O=C(c1ccccn1)N1CCc2nc(-c3cnccn3)nc(O)c2C1 | 0.65 | 12.2 | 8.6 | 0.354 | -3.36 | -0.232 | 11.7 | 14.4 | 4.3 | 14.3 | -12.2
Cc1cc(C)n(CC2CCCN2C(=O)Cc2c(C)noc2C)n1 (configuration not stated) | -7.56 | 8.11 | -14.7 | 23.5 | 2.92 | -9.62 | 9.37 | 15.8 | 4.43 | 13.6 | -11.4
CCN(CC(=O)NC)S(=O)(=O)N1CCCCCC1 | -5.53 | 10.8 | -3.76 | 4.7 | -0.489 | 3.72 | 6.61 | 8.47 | 4.3 | 13.6 | -2.62
O=C(CN(Cc1ccccc1)CC1CCOCC1)Nc1nccs1 | -4.59 | 0 | 0.406 | 1.15 | -4.17 | 0.399 | 4.2 | -3.27 | 6.25 | 11.1 | -0.498
O=C1CC2(CCN(c3nncs3)C2)CN1c1ccccc1 (configuration not stated) | -2.98 | 5.41 | -3.44 | 2.02 | -5.66 | 4.58 | 12.4 | -3.33 | 4.95 | 11 | 0.436
COc1c(C)cnc(CN2CCCCC2Cn2nc(C)nc2C)c1C (configuration not stated) | 0.617 | 17.7 | -1.73 | -6.46 | 2.55 | 5.32 | 14.8 | 4.74 | 14.3 | 26.6 | -9.69
CCOC(=O)NC(C(=O)NCc1ccc(N2CCCCC2)nc1)C(C)C (configuration not stated) | -0.611 | 13.5 | -4 | -4.82 | -5.94 | 0 | 13.9 | 28.9 | 3.45 | 16.1 | -3.65
COCC(=O)N1Cc2cn(C)nc2C(COc2cccnc2)C1 (configuration not stated) | 1.2 | 15.6 | 0.672 | -9.95 | -0.493 | 7.1 | 10.4 | 35.1 | 1.06 | 6.41 | -9.03
Cc1nccn1CCCC(=O)N1CCC(Nc2cccnn2)CC1 | -3.42 | 5.41 | -7.19 | 11.7 | 4.43 | -1.6 | 3.06 | 1.39 | 2.46 | 16.1 | -8.26
COc1c(CNCC(c2cccc(F)c2)N(C)C)c(C(C)C)nn1C (configuration not stated) | -2.21 | 5.2 | -2.29 | -6.06 | 4.6 | -3.16 | 4.61 | 5.62 | 0 | 9.41 | -5.27
Cc1ccccc1CN1CCN(CC(=O)Nc2cccnc2)CC1 | -3.14 | 15.6 | -360 | -1.61 | 6.95 | 3.58 | 11.1 | 12.5 | 4.76 | 18.8 | -2.58
Cn1ccnc1COc1ccc(CO)cc1 | -1.04 | 5.2 | -1.87 | -8.74 | -5.06 | 8.19 | 6.59 | 36.8 | 3.88 | 14.6 | -8.46
